Results published in PubChem BioAssay AID1159580 (chemical genetic matrix, 2015).
Values joined by “and” are separate entries in the source; they are usually repeats but may differ in a detail not shown here. Identical values can stand only once. Hit rate of the full screen: of about 5,500 compounds, about 2,000 (36%) were called active. Another 18% or so got no clear call; they are omitted. Rule as the data show it: active = normalized growth mostly below about 0.91 (no sharp cut-off); inconclusive = no clear call, values can overlap the other calls; inactive = mostly above about 0.92. The list shows a part of the results.

Test: chemical genetic growth profiling, strain panel (AID 1159580);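 also: tested at 20 µM; growth read once vehicle control cultures reached saturation at 30 °C; 1 = growth at the plate median or of vehicle wells; lower values mean less growth of the strain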
Details: S. cerevisiae deletion strains, growth OD

Measured: normalized growth

C[C@@H]1C(=O)OC2[C@H](O)C34[C@@H]5OC(=O)[C@@]3(O[C@@H]3OC(=O)[C@H](O)[C@@]34[C@H](C(C)(C)C)[C@H]5O)[C@]21O (stereo partly drawn)
inactive: locus YAL013W, strain DEP1, stronger effect = lower value 0.998 | locus YAL021C, strain ccr4, stronger effect = lower value 0.952 | locus YAL026C, strain drs2, stronger effect = lower value 0.978 | locus YAL030W, strain snc1, stronger effect = lower value 0.973 | locus YBL061C, strain skt5, stronger effect = lower value 0.975 | locus YBR009C, strain hhf1, stronger effect = lower value 0.959 | locus YBR021W, strain FUR4, stronger effect = lower value 0.983 | locus YBR023C, strain chs3, stronger effect = lower value 0.986 | locus YBR171W, strain sec66, stronger effect = lower value 0.974 | locus YBR229C, strain ROT2, stronger effect = lower value 1 | locus YBR231C, strain swc5, stronger effect = lower value 0.976 | locus YBR279W, strain paf1, stronger effect = lower value 0.98 | locus YCL011C, strain gbp2, stronger effect = lower value 0.972 | locus YCL016C, strain dcc1, stronger effect = lower value 0.975 | locus YCL029C, strain bik1, stronger effect = lower value 1.02 | locus YCL061C, strain MRC1, stronger effect = lower value 0.96 | locus YCL069W, strain vba3, stronger effect = lower value 0.976 | locus YCR088W, strain abp1, stronger effect = lower value 0.983 | locus YDL005C, strain med2, stronger effect = lower value 0.964 | locus YDL035C, strain GPR1, stronger effect = lower value 1 | locus YDL040C, strain nat1, stronger effect = lower value 0.975 | locus YDL074C, strain BRE1, stronger effect = lower value 0.999 | locus YDL101C, strain DUN1, stronger effect = lower value 1.01 | locus YDL134C, strain PPH21, stronger effect = lower value 0.999 | locus YDL185W, strain tfp1, stronger effect = lower value 1.02 | locus YDL192W, strain arf1, stronger effect = lower value 1.01 | locus YDR001C, strain nth1, stronger effect = lower value 0.973 | locus YDR069C, strain doa4, stronger effect = lower value 0.983 | locus YDR101C, strain arx1, stronger effect = lower value 1.01 | locus YDR137W, strain rgp1, stronger effect = lower value 0.935 | locus YDR159W, strain sac3, stronger effect = lower value 0.946 | locus YDR162C, strain NBP2, stronger effect = lower value 0.987 | locus YDR195W, strain ref2 0.942 | locus YDR297W, strain sur2, stronger effect = lower value 0.97 | locus YDR318W, strain mcm21, stronger effect = lower value 1.01 | locus YDR334W, strain swr1, stronger effect = lower value 0.976 | locus YDR335W, strain msn5, stronger effect = lower value 0.965 | locus YDR388W, stronger effect = lower value 1.01 | locus YDR392W, strain spt3, stronger effect = lower value 0.949 | locus YDR502C, strain sam2, stronger effect = lower value 1.03 | locus YEL003W, strain gim4, stronger effect = lower value 0.961 | locus YEL037C, strain rad23, stronger effect = lower value 0.976 | locus YEL061C, strain CIN8 (second series), stronger effect = lower value 0.965 | locus YEL061C, strain CIN8, stronger effect = lower value 0.992 | locus YER015W, strain faa2, stronger effect = lower value 0.989 | locus YER016W, strain bim1, stronger effect = lower value 0.975 | locus YER110C, stronger effect = lower value 1.01 | locus YER111C, strain swi4, stronger effect = lower value 0.964 | locus YER155C, strain BEM2 (second series), stronger effect = lower value 1.02 | locus YER155C, strain BEM2, stronger effect = lower value 1 | locus YER167W, strain BCK2, stronger effect = lower value 0.996 | locus YFR010W, strain ubp6, stronger effect = lower value 0.985 | locus YGL078C, strain dbp3, stronger effect = lower value 1.01 | locus YGL086W, strain mad1, stronger effect = lower value 1.03 | locus YGL167C, strain pmr1, stronger effect = lower value 0.972 | locus YGL173C, strain kem1, stronger effect = lower value 0.953 | locus YGL227W, strain vid30, stronger effect = lower value 0.955 | locus YGL240W, strain doc1, stronger effect = lower value 0.981 | locus YGL248W, strain PDE1, stronger effect = lower value 1.01 | locus YGL253W, strain hxk2, stronger effect = lower value 0.974 | locus YGR078C, strain PAC10, stronger effect = lower value 1 | locus YGR135W, strain pre9, stronger effect = lower value 1.02 | locus YGR252W, strain gcn5, stronger effect = lower value 1.01 | locus YHR013C, strain ard1, stronger effect = lower value 0.957 | locus YHR027C, strain rpn1, stronger effect = lower value 0.987 | locus YHR030C, strain SLT2, stronger effect = lower value 1 and 1.05 | locus YHR079C, strain IRE1 (second series), stronger effect = lower value 1.02 | locus YHR079C, strain IRE1, stronger effect = lower value 1.03 | locus YHR094C, strain hxt1, stronger effect = lower value 1.01 | locus YHR129C, strain ARP1, stronger effect = lower value 1 | locus YHR142W, strain chs7, stronger effect = lower value 0.956 | locus YHR200W, strain rpn10, stronger effect = lower value 1.01 | locus YIL066C, strain RNR3, stronger effect = lower value 1 | locus YIL073C, strain SPO22, stronger effect = lower value 1.06 | locus YIL125W, strain kgd1, stronger effect = lower value 1.01 | locus YIR030C, strain dcg1, stronger effect = lower value 1.02 | locus YJL092W, strain hpr5, stronger effect = lower value 0.975 | locus YJL095W, strain BCK1 (second series), stronger effect = lower value 0.955 | locus YJL095W, strain BCK1, stronger effect = lower value 0.992 and 1.03 | locus YJL115W, strain asf1, stronger effect = lower value 0.956 | locus YJL129C, strain trk1, stronger effect = lower value 0.974 | locus YJL134W, strain LCB3, stronger effect = lower value 1 | locus YJL154C, strain vps35, stronger effect = lower value 0.977 | locus YJL164C, strain tpk1, stronger effect = lower value 0.969 | locus YJL166W, strain qcr8, stronger effect = lower value 0.992 | locus YJL168C, strain set2, stronger effect = lower value 1.01 | locus YJL187C, strain SWE1 (second series), stronger effect = lower value 1.01 | locus YJR043C, strain POL32, stronger effect = lower value 0.994
